# Screening results from PubChem.
# rRNA inh HTS – inhibits bacterial ribosomal RNA function over humanized ribosomes. E. coli WT GFP vs humanized-ribosome RFP mutants, fluorescence, 24 h; stronger effect = lower value; DMSO median 0, no signal -100. GFP signal change (wild-type ribosome), % (no concentration beside the values). hit rate 1.6% among 350,000;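 active = significant combined selectivity score with lowered wild-type GFP, culture density cut under 30%, mutant RFP and density less affected; inactive = any of these conditions unmet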
# NSD2 HMT inh – inhibitors of human histone methyltransferase NSD2; NSD2 peptide methylation, AlphaScreen, 120 min; inhibition, % at 12.5 µM; hit rate 0.54% among 310,000; in the data active = inhibition above about 50%
# AF4-AF9 inh – blocks AF4 peptide binding to human AF9; AID 651704; P42568; hit rate 0.47% among 350,000; inhibition, % at 10 µM; AlphaScreen, biotin-AF4 peptide binding to FLAG-AF9;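 active = every replicate reaching a set inhibition limit, whatever the replicate mean, cut at about 25% in these data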
# Target sequence (P42568 whole entry, looked up): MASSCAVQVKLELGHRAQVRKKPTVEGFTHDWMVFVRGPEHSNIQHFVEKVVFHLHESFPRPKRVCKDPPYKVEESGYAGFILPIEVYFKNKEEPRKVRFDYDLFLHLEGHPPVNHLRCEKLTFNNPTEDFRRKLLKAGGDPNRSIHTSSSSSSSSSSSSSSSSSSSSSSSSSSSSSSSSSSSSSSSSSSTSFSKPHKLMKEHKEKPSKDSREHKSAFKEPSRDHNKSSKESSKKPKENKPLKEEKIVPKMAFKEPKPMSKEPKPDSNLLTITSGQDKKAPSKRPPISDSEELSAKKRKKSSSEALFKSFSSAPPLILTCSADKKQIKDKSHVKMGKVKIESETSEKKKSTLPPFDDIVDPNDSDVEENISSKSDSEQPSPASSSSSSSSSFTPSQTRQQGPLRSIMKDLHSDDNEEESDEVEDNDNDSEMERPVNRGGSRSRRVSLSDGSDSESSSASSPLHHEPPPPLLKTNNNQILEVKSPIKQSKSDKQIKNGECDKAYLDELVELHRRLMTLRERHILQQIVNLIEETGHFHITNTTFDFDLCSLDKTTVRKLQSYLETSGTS
# RAD52 anneal inh – RAD52 (human) annealing inhibition; recombinant RAD52 DNA annealing, FRET fluorescence; hit rate 0.46% among 360,000; inhibition, % at 18.7 µM; AID 651710;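 active = every replicate showing at least 50% inhibition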
# Casp6 inh – inhibitors of human caspase-6 | P55212 | purified caspase-6, Z-VEID-R110 cleavage fluorescence | inhibition, % at 12.5 µM | hit rate 0.53% among 350,000 | AID 686996;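 active = mean inhibition across replicates at least about 35%, with every replicate also reaching that limit, limit read from the data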
# A number is an active result; n = inactive; x = no result given. A selection: hits, their analogues and other compounds. The true share with any hit is near 2.5%.
SMILES,rRNA inh HTS,NSD2 HMT inh,AF4-AF9 inh,RAD52 anneal inh,Casp6 inh
CO[C@H]1CN(C)C(=O)c2cc(NC(=O)Nc3c(C)noc3C)ccc2OC[C@@H](C)N(CCC(F)(F)F)C[C@@H]1C,n,x,n,n,x
CCCCCCN1C[C@H](O)[C@@H](n2cc(C3CC3)nn2)C[C@@H]1c1ccccc1,-16,x,n,n,n
CCOc1ccc(C(=O)Nc2ccc(N3CCCC3)cc2)cc1,x,n,x,x,x
C[C@@H]1CN([C@H](C)CO)S(=O)(=O)c2ccc(C3=CCCC3)cc2O[C@H]1CN(C)C(=O)C1CC1,n,x,x,x,x
CC(=O)Oc1ccc(/C(C)=N\N2CCN(Cc3ccc(Cl)cc3)CC2)cc1,n,n,n,n,n
O=C(Nc1ccc(S(=O)(=O)Nc2ncccn2)cc1)c1cnc(Cl)c(Cl)c1,n,n,n,n,n
Cc1nc(N/N=C/c2ccc(O)cc2O)cc(N2CCOCC2)n1,-37,n,70,n,n
Nc1ccc(C(=O)OCC(=O)N2CCc3ccccc3C2)cc1[N+](=O)[O-],-23,n,n,n,n
CC(NC(=O)C=Cc1ccco1)C(=O)NC(Cc1ccccc1)C(N)=O (centres undefined),x,n,n,n,46
CC(C)c1ccc(/C=C/C(=O)N2CCOCC2)cc1,n,n,n,n,n
O=S(=O)(N[C@@H]1CC[C@H](CCn2cc(C3CC3)nn2)O[C@H]1CO)c1ccc(F)cc1,n,x,n,n,n
O=C(NN=C1c2ccccc2-c2ccccc21)c1ccccc1Br,n,n,n,n,n
Cc1ccc(NC(=S)Nc2cc(-c3ccccc3)[nH]n2)cc1Cl,-20,x,n,n,n
COc1ccc2c3c([nH]c2c1)[C@H](CO)N(C(=O)Nc1ccc(F)cc1)CC31CN(C(=O)Cc2ccccc2)C1,n,x,x,x,x
C[C@@H]1CN([C@H](C)CO)C(=O)c2cccc(NC(=O)C3CCCCC3)c2O[C@@H]1CN(C)S(C)(=O)=O,n,x,n,n,n
Cc1cc(-c2onc3ccc(Cl)cc23)ccc1O,-31,n,n,n,n
COCCCN(C(=S)Nc1cc(Cl)cc(Cl)c1)C(C)c1ccccn1 (centres undefined),-39,n,n,n,n
O=C(NCC(c1ccco1)N1CCc2ccccc2C1)c1ccc(Cl)cc1 (centres undefined),n,n,n,n,63
COc1ccc2c3c([nH]c2c1)[C@H](CO)N(C(=O)Nc1ccc(F)cc1)CC31CCN(C(=O)Nc2ccc3c(c2)OCO3)CC1,n,x,n,n,n
C[C@H]1CN(C)C(=O)c2cccnc2O[C@H]1CN(C)S(C)(=O)=O,n,x,x,x,x
c1ccc(Cn2ncc3c(Nc4ccccc4)ncnc32)cc1,-27,n,n,n,n
O=C(C[C@@H]1C=C[C@@H](NC(=O)C2CCOCC2)[C@@H](CO)O1)Nc1ccc(-c2ccccc2)cc1,n,x,n,n,n
CCCC(=O)N1CCN(c2ccc(NC(=S)NC(=O)c3cccc(C)c3)cc2)CC1,-19.8,n,n,n,n
COc1ccc(C(=O)NCc2oc(-c3ccccc3)cc2C(=O)O)cc1,-24,n,x,n,n
COc1ccc(OCCN2CCC(C(=O)NC(c3ccccn3)c3ccccc3OC)CC2)cc1 (centres undefined),n,n,n,n,49
SMILES,rRNA inh HTS,NSD2 HMT inh,AF4-AF9 inh,RAD52 anneal inh,Casp6 inh
Cc1nn(-c2cc(C(F)(F)F)ccc2Cl)c2nc(C(Cl)(Cl)Cl)[nH]c(=O)c12,-15,n,n,n,n
Cc1ccc(C2CC(=O)Oc3cc(C)cc(C)c32)cc1 (centres undefined),n,x,n,n,n
C[C@@H]1CCCCO[C@H](CN(C)S(C)(=O)=O)[C@H](C)CN([C@@H](C)CO)C(=O)c2cc(NC(=O)Nc3cccc4ccccc34)ccc2O1,n,x,n,n,n
Cc1cccc(-c2cc3nc4c(c(N5CCC6(CC5)OCCO6)n3n2)CCCC4)c1,n,n,n,n,n
Cc1ccc(C(=O)OCC(=O)Nc2cccc(S(=O)(=O)NC3=NCCCCC3)c2)c(C)c1,-22.4,n,n,n,n
COc1cc(C(=O)N2CCc3ccccc32)ccc1OCc1c(C)noc1C,n,n,n,n,n
CO[C@@H]1CN(C)C(=O)c2cc(NC(=O)C3CCC3)ccc2OC[C@H](C)N(C)C[C@@H]1C,n,x,n,n,x
C[C@H](CO)N1C[C@H](C)[C@H](CN(C)C(=O)NC2CCCCC2)Oc2ccc(N(C)C)cc2C1=O,n,x,n,n,n
CC(=O)c1cccc(NC(=O)C(C)OC(=O)CCc2nc3ccccc3c(=O)[nH]2)c1 (centres undefined),n,n,n,n,n
COc1ccccc1Cn1c(=S)[nH]c2ccccc2c1=O,-28.1,n,n,n,n
O=C1C2=C(c3ccccc31)[N+](=O)C1CCCCC1N2[O-] (centres undefined),x,n,x,x,x
CCOC(=O)C1=C(C)NC2=C(C(=O)c3ccccc32)C1c1ccc(O)cc1 (centres undefined),x,n,x,x,x
O=c1nc2ccc(Cl)cn2c2ccc(S(=O)(=O)N3CCCCC3)cc12,n,n,n,n,92
O=C(COc1ccc(Cl)cc1Br)OCC(=O)c1ccc[nH]1,x,n,n,n,38
O=C(c1cnccn1)N1CC(=O)N2[C@H](CO)[C@H](c3ccc(-c4cccc(F)c4)cc3)[C@H]2C1,n,x,n,n,n
N/C(=N/OC(=O)c1ccccc1Cl)c1nonc1N,-23,n,n,n,n
C[C@H]1CN([C@@H](C)CO)C(=O)c2cccc(NC(=O)Nc3ccc(F)cc3)c2O[C@@H]1CN(C)S(=O)(=O)c1cn(C)cn1,n,x,x,x,x
O=C(C1CCCCC1)N1CC2(C1)[C@@H](c1ccccc1)[C@H](CO)N2Cc1nccs1,n,x,n,n,n
Cc1ccc(NC(=O)C[n+]2cc(-c3ccc(C)cc3)n3c2CCC3)cc1,x,n,n,n,n
NC(=S)NN=C1CCCCCCCCCC1,n,n,n,n,n
CCOC(=O)Cc1nn(Cc2ccc(Cl)cc2)c(=O)c2ccccc12,n,n,n,n,n
NC(=O)c1cc(C(N)=O)nc(Cl)n1,n,n,n,n,n
O=C(/C=C/Nc1ccc(Oc2ccccc2)cc1)c1ccco1,-25,n,n,n,n
Oc1ccc(/C=N/N(Cc2ccccc2)c2ccccc2)c(O)c1O,n,n,27,n,n
O=C(Cc1c(F)cccc1Cl)OCC(=O)N1CCN(c2ccccc2)CC1,-21,n,n,n,n
Cc1ccc(CS(=O)Cc2ccc(C(=O)NCCc3ccccc3)o2)cc1 (centres undefined),-22,n,n,n,n
Cc1cccc(NCC(=O)N/N=C/c2cccc(Br)c2)c1,n,n,n,n,n
COc1ccc(C(NC(=O)C2CCN(CCOc3ccc(Cl)cc3Cl)CC2)c2ccccc2C)cn1 (centres undefined),-29,n,n,n,n
